Active and inactive are the calls of the source.
Key:
[1] = test system: Plasmodium falciparum Sir2 (PF13_0152, Sir2A); assay: pfSir2 binders on small-molecule microarrays, primary screen, biochemical, small-molecule microarray, 635 nm fluorescence (AID 1098); conditions: small-molecule microarray binding, fluorescence 635 nm; higher = more signal;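 further: score merges spot fluorescence intensity with its signal-to-noise ratio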
[2] = small-molecule microarray binders of probe aDKK1, primary screen, biochemical, biotinylated probe, 635/667 nm fluorescence (AID 1099); conditions: higher = more signal;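 further: score merges 667nm spot fluorescence with signal to noise across triplicate slides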
[3] = small-molecule microarray binders of probe aCHRDL2, primary screen, biochemical, biotinylated probe, 635/667 nm fluorescence (AID 1100); conditions: higher = more signal
[4] = splicing luciferase reporter signal modulators, primary screen, spliceosome inhibition project, cell-based, HEK293, splice +/- reporter (AID 1101); conditions: luminescence, 24 h, higher = more signal, called active from +8 up or from −8 down;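 further: HEK293 cells carrying a splicing-competent luciferase reporter gene; test concentration not given here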
[5] = molecular target: Fibroblast growth factor 10 (Homo sapiens) (UniProt O15520); assay: FGF10 binders on small-molecule microarrays, primary screen, biochemical, small-molecule microarray, 635 nm fluorescence (AID 1102); conditions: FGF10 binding, fluorescence 635 nm, higher = more signal
[6] = test system: glycogen synthase kinase-3 (GSK3A per assay name; protocol says GSK3B); assay: GSK3 binders on small-molecule microarrays, primary screen, biochemical, small-molecule microarray, 635 nm fluorescence, GSK3A (AID 1103); conditions: small-molecule microarray binding, fluorescence 635 nm; higher = more signal; further: the record names both GSK3A and GSK3B
[7] = molecular target: Epidermal growth factor receptor (Homo sapiens) (UniProt P00533); assay: EGFR binders on small-molecule microarrays, primary screen, biochemical, small-molecule microarray, 635 nm fluorescence (AID 1104); conditions: EGFR binding, higher = more signal;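 further: score merges 667 nm emission intensity with spot signal to noise over triplicate slides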
[8] = molecular target: Follistatin-related protein 3 (Homo sapiens) (UniProt O95633); assay: FSTL3 binders on small-molecule microarrays, primary screen, biochemical, small-molecule microarray, 635 nm fluorescence (AID 1105); conditions: FSTL3 binding, higher = more signal;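 further: score merges emission near 667 nm and signal to noise per printed spot across three slides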
[9] = molecular target: Dickkopf-related protein 1 (Homo sapiens) (UniProt O94907); assay: DKK1 binders on small-molecule microarrays, primary screen, biochemical, small-molecule microarray, 635 nm fluorescence scan (AID 1106); conditions: DKK1 binding, higher = more signal;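 further: score merges emission near 667 nm with signal to noise over three replicate slides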
[10] = test system: Inhibin beta A chain (activin A); assay: INHBA (activin A) binders on microarrays, primary screen, biochemical, small-molecule microarray, 635 nm fluorescence scan (AID 1107); conditions: small-molecule microarray binding, higher = more signal;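 further: mouse activin A protein probed at 4.33 µg/mL on printed slides; score merges bound-protein fluorescence near 667 nm with spot signal-to-noise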
[11] = test system: Human papillomavirus type 1a protein E7 (residues 44-93); assay: HPV1a E7 fragment binders on microarrays, primary screen, biochemical, small-molecule microarray, residues 44-93, 635 nm fluorescence (AID 1108); conditions: small-molecule microarray binding, fluorescence 635 nm; higher = more signal;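 further: E7 fragment applied at 1 µg/mL in TBST for 1 h at 4 C; score combines spot fluorescence with its signal to noise ratio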
[12] = modulators of HCV replicon luciferase signal, primary screen, HCV replication inhibitor project, Huh7 cells, luciferase reporter (AID 1109); conditions: 48 h, higher = more signal;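 further: huh7 hepatoma cells harbouring a luciferase neomycin HCV replicon reporter; luciferase luminescence as measure of HCV replicon replication; test concentration not given here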
[13] = molecular target: Left-right determination factor 2 (Homo sapiens) (UniProt O00292); assay: LEFTY2 binders on small-molecule microarrays, primary screen, biochemical, small-molecule microarray, 635 nm fluorescence scan (AID 1110); conditions: LEFTY2 binding, higher = more signal
[14] = molecular target: Calmodulin-1 (Homo sapiens) (UniProt P0DP23); assay: CALM1 binders on microarrays, EGTA buffer, profiling panel, biochemical, small-molecule microarray, Cy5-labelled CALM1 (AID 1111); conditions: Cy5-CALM1 binding fluorescence, higher = more signal;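 further: labelled calmodulin applied in Tris saline Tween buffer holding calcium plus EGTA and DTT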
[15] = molecular target: Calmodulin-1 (Homo sapiens) (UniProt P0DP23); assay: calcium-bound CALM1 binders on microarrays, profiling panel, artefact control for SMM control-protein annotation, biochemical, small-molecule microarray, Cy5-labelled CALM1, plus calcium (AID 1112); conditions: Cy5-CALM1 binding fluorescence, higher = more signal;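 further: score merges spot fluorescence with signal to noise from triplicate slides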
[16] = small-molecule microarray binders of probe aWnt5a, primary screen, biochemical, biotinylated probe, 635/667 nm fluorescence (AID 1113); conditions: higher = more signal;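 further: score merges 667 nm fluorescence intensity with signal-to-noise per printed feature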
[17] = small-molecule microarray binders of probe aShh, primary screen, biochemical, biotinylated probe, 635/667 nm fluorescence (AID 1114); conditions: higher = more signal;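 further: probe is biotin-labelled aShh protein from a stem cell growth factor screen; measures binding of labelled protein to compounds printed on the slide; score merges feature fluorescence at 667 nm with signal-to-noise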
[18] = small-molecule microarray binders of probe aNog, primary screen, biochemical, biotinylated probe, 635/667 nm fluorescence (AID 1115); conditions: higher = more signal;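 further: probe is biotinylated aNog protein used at 0.15 µg/mL for 1 h at 4 C; z-score combines 667 nm fluorescence of each spot with its signal to noise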
[19] = molecular target: Torsin-1A-interacting protein 1 (Homo sapiens) (UniProt Q5JTV8); assay: LAP1 binders from COS7 cell lysate, primary screen, small-molecule microarray, 635/667 nm fluorescence (AID 1116); conditions: COS7-hLAP1 lysate binding, 635 nm fluorescence, higher = more signal
[20] = molecular target: Alpha-bungarotoxin (Bungarus multicinctus) (UniProt P60615); assay: alpha-bungarotoxin binders on microarray, profiling panel, artefact control for SMM control protein annotation, biochemical, small-molecule microarray, Alexa647 label, 635/667 nm fluorescence (AID 1117); conditions: alpha-BTX-A647 binding fluorescence, higher = more signal
Chain of Alpha-bungarotoxin (Bungarus multicinctus) (P60615 whole entry, looked up): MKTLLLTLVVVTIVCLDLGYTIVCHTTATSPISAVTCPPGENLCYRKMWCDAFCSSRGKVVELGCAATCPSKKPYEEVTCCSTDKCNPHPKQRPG

Chain of Fibroblast growth factor 10 (Homo sapiens) (O15520 whole entry, looked up): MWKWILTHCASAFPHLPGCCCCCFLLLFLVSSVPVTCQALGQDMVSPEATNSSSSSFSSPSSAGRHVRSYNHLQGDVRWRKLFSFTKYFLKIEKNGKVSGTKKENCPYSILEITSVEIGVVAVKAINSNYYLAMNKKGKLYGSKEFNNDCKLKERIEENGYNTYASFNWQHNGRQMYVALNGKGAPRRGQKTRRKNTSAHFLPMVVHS
Chain of Torsin-1A-interacting protein 1 (Homo sapiens) (Q5JTV8 whole entry, looked up): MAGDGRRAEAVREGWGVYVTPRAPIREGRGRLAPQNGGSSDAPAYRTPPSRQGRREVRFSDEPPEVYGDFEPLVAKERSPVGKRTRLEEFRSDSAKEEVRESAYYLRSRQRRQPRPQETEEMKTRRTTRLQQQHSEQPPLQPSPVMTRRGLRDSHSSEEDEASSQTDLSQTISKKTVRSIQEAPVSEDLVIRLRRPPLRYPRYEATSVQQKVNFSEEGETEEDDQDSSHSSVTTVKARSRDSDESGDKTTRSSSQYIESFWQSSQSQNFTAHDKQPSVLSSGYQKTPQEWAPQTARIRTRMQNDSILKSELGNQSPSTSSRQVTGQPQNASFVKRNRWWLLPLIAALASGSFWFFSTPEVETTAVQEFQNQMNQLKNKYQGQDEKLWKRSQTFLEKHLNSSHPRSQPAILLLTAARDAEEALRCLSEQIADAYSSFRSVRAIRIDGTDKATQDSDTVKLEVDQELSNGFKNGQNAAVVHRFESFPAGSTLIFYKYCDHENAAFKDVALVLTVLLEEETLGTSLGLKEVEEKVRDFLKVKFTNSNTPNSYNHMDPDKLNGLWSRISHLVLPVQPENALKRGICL
Chain of Left-right determination factor 2 (Homo sapiens) (O00292 whole entry, looked up): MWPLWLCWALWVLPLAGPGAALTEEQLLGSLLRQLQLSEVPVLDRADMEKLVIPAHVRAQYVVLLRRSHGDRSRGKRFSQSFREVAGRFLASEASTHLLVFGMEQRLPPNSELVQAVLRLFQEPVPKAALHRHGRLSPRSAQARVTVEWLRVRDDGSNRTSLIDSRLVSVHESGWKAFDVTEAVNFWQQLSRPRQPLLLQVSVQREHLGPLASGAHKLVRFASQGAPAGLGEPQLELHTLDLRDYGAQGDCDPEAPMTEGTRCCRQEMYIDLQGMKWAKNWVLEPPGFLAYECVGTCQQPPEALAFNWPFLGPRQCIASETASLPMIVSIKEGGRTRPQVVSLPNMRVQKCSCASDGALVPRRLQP
Chain of Follistatin-related protein 3 (Homo sapiens) (O95633 whole entry, looked up): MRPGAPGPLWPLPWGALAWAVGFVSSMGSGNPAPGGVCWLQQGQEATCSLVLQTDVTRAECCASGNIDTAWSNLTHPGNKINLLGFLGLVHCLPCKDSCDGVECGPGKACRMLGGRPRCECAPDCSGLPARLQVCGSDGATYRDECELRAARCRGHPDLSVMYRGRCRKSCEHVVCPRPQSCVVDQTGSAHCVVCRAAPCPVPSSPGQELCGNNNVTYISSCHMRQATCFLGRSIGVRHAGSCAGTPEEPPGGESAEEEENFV
Chain of Epidermal growth factor receptor (Homo sapiens) (P00533 whole entry, looked up): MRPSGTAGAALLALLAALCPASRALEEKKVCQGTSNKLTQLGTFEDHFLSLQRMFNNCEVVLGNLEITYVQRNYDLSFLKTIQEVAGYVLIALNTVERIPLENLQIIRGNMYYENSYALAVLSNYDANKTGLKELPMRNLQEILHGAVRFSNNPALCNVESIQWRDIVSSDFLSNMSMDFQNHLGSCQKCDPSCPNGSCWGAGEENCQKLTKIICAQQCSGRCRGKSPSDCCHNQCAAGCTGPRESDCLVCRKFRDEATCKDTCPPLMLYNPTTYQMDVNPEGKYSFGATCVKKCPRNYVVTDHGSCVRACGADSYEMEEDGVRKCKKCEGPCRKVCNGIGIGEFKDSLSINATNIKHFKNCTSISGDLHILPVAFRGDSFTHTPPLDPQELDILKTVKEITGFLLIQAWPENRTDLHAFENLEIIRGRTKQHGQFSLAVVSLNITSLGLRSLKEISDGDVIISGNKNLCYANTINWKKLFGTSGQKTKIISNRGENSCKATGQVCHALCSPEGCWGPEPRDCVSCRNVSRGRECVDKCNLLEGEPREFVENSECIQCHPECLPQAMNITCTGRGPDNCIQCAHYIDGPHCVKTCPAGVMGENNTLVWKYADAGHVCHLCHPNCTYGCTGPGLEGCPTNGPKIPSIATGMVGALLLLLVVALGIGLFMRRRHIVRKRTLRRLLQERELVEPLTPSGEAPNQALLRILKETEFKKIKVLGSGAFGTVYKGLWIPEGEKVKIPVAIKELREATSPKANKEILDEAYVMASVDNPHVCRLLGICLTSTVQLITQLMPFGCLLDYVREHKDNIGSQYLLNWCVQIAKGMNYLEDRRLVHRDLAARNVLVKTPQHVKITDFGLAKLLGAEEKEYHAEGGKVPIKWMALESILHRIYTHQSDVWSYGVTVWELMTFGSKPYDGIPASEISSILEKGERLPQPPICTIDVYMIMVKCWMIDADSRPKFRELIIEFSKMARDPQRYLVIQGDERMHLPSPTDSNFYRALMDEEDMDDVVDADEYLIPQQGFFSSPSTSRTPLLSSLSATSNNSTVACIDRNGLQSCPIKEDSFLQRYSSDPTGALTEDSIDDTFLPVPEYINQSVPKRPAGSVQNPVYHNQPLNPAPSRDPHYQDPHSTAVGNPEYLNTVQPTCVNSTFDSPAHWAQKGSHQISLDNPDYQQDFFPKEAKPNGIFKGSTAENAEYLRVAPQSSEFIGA
Chain of Dickkopf-related protein 1 (Homo sapiens) (O94907 whole entry, looked up): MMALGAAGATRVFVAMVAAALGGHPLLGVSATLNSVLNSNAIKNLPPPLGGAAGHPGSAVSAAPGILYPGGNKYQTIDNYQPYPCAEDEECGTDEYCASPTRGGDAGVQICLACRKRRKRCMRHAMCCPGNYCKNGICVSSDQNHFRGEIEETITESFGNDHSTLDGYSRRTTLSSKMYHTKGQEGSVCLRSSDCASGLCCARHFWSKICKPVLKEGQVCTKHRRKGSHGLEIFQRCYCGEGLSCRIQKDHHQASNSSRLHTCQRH

Structure (SMILES)	composite z-score [1]	composite z-score [2]	composite z-score [3]	z-score [4]	composite z-score [5]	composite z-score [6]	composite z-score [7]	composite z-score [8]	composite z-score [9]	composite z-score [10]	composite z-score [11]	z-score [12]	composite z-score [13]	composite z-score [14]	composite z-score [15]	composite z-score [16]	composite z-score [17]	composite z-score [18]	composite z-score [19]	composite z-score [20]
CC#CCO[Si](C#CCCCCCC)(C(C)C)C(C)C	1.5	-0.32	1.21	0.176 (inactive)	-2.46	-0.719	-2.07	-2.09	-3.48	-2.74	-0.321	0.158	-3.37	-0.626	1.01	-0.275	-0.304	-0.417	-0.438	0.0016
N#Cc1ccc(C(O)C2C=CC3C(=O)NC(=O)C3N2Nc2ccccn2)cc1 (stereo not given)	0.348	-0.164	0.425	-0.785 (inactive)	0.0221	0.137	0.362	-0.193	0.0057	0.921	0.447	-0.676	0.286	0.2	-0.272	-0.178	0.151	0.287	-0.298	0.617
O=C1O[C@@H](c2ccccc2)[C@@H](c2ccccc2)N2[C@@H](c3ccc(OCCO)cc3)[C@]3(C(=O)Nc4ccc(C#CCCO)cc43)[C@@H](C(=O)Nc3nc4ccccc4s3)[C@H]12	1.08	0.49	0.683	-0.288 (inactive)	0.975	1.29	0.367	1.08	0.0321	0.655	1.36	-1.36	0.364	0.84	0.338	0.0219	0.0639	-0.353	0.82	0.626
CCCCC=C[C@@H](NC(=O)c1ccc(C(F)(F)F)cc1)c1ccccc1	-0.101	0.256	0.905	-4.33 (inactive)	-1.13	-1.03	-1.28	-1.01	-1.37	1.37	-0.297	-0.887	-0.636	-0.0968	0.382	-0.134	0.0022	0.278	-0.946	-1.07
C=C(COC)C(=O)CC[C@@H](OC(=O)c1cccnc1)c1cccc(OCCO)c1	0.709	0.119	0.618	3.33 (inactive)	1.27	-0.284	-0.0749	0.652	0.284	1.37	0.743	-1.64	-0.116	-0.725	-0.89	-0.0731	0.0121	1.09	0.295	-0.101
CC(C)N1CC=CC23O[C@@H]4C=CCCOC(=O)C4[C@H]2C(=O)N(CCCCCO)[C@@H]3C1=O (stereo not given in full)	1.58	-0.188	0.317	-0.0254 (inactive)	-0.347	-1.26	-0.575	-0.749	-1.06	0.559	-0.734	-0.26	-1.18	0.861	-1.34	-0.124	-0.0011	-0.123	1.92	2.25
CCCCCCCCCCC(O)C1C=CC2C(=O)N(C)C(=O)C2N1N1CCCCC1 (stereo not given)	0.331	-0.267	0.598	1.53 (inactive)	-1.9	-1.41	-2.01	-1.63	-1.29	1.35	-0.469	-0.941	-2.49	-0.311	1.4	-0.196	0.0278	0.715	-0.428	-1.09
CCOC(=O)C1=CC[C@@H](c2ccccc2)N(S(=O)(=O)c2ccc(C)cc2)[C@H]1C#N	1.54	0.507	0.56	0.705 (inactive)	0.417	0.73	-0.106	-0.111	-0.377	-0.0426	0.894	-1.76	0.116	0.906	0.658	0.0044	-0.16	-0.59	1.03	-0.06
CC(C)=CCN(C(=O)C#Cc1ccccc1)[C@H](CO)c1ccccc1	-0.117	-0.267	-0.693	7.56 (inactive)	0.341	0.506	0.512	0.604	0.439	0.661	1.16	-4.92	0.379	-0.557	-0.56	-0.0346	-0.16	-0.302	0.58	0.14
C=CC[C@@]1(C(=O)N(C)C)N=C(c2ccc(OCCCO)cc2)O[C@@H]1c1ccccc1	1.72	0.595	0.959	-0.69 (inactive)	1.4	1.01	-0.644	-0.583	-0.217	1.17	0.242	-0.624	0.191	0.401	0.621	0.233	0.246	-0.42	0.961	0.826
C=CCC(OC(C)=O)[C@@H]1[C@@H](N(Cc2cc3ccccc3o2)C(=O)c2cccc3ccccc23)c2cc(OCCCO)ccc2N1C(=O)c1ccc2ccccc2c1 (stereo not given in full)	-0.459	0.245	0.246	-1.18 (inactive)	0.0473	-0.553	-0.0798	0.182	0.0022	0.867	-0.0617	-0.0143	-0.338	-0.0758	0.63	0.0047	-0.138	-0.12	0.414	0.0671
